# Reference: PubChem BioAssay (NCATS)
# Records with an inconclusive call do not appear. Values without a mark were called inactive. The source made the active and inactive calls. The call rests on the fitted dose curve; in most records, active means well fitted inhibition curve with a large enough effect; inconclusive means small, poorly fitted or top-dose-only effect; inactive means flat fitted curve, though single readings scatter.
# Target: Glutathione peroxidase 1 (Homo sapiens) (UniProt P07203)
# Test: Primary qHTS Assay for Inhibitors of Recombinant Selenoprotein Glutathione Peroxidase 1 (GPX1) (AID 1845191); further: nearly all actives have a fitted effect of over 65% in size
# Conditions: recombinant GPX1, GR-coupled NADPH fluorescence, 15 min; series mostly up to 48.8 µM; activity, negative = inhibition: at the top concentration
# Outline: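 Recombinant GPX1 (10 nM final) was preincubated with compound for 30 min at room temperature, then reacted with 1 mM GSH, 0.5 mM CHP, 0.5 mM NADPH and 100 nM glutathione reductase; NADPH fluorescence (340/450 nm) was read at 0 and 15 min.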
# On the % scale 0 is the no-effect control and ±100 the full control effect; potency means the concentration at half of the fitted maximal effect.
# Chain of Glutathione peroxidase 1 (Homo sapiens) (P07203 whole entry, looked up): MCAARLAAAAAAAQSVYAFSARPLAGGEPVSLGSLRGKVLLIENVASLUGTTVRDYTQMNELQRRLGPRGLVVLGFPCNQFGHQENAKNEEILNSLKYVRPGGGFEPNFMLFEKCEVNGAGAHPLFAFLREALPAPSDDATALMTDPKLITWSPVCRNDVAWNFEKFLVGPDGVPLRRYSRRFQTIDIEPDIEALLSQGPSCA
SMILES,outcome,"activity, negative = inhibition [%]",Potency
CNCCN(C)Cc1cn[nH]c1-c1ccc(OC2CC(OCCC3CCOCC3)C2)cc1 (stereo not drawn),inactive,–,–
CC(CCC1(O)OC2CC3C4CC=C5CC(O[C@@H]6O[C@H](CO)[C@@H](O[C@@H]7O[C@H](CO)[C@@H](O)[C@H](O)[C@H]7O)[C@H](O)[C@H]6O[C@@H]6O[C@@H](C)[C@H](O)[C@@H](O)[C@H]6O)CCC5(C)C4CCC3(C)C2C1C)CO[C@@H]1O[C@H](CO)[C@@H](O)[C@H](O)[C@H]1O (stereo partly drawn),inactive [at 15.3 µM],–,–
CC1(CO)CCCC2(C)C1C(OC(=O)c1ccccc1)C=C1C(=O)OCC12O (stereo not drawn),inactive [at 27.7 µM],–,–
Cn1c(NC[C@@H](N)Cc2ccccc2)nc(-c2ccncc2)c(-c2ccc3ccccc3c2)c1=O,inactive,–,–
Nc1nc(NCC2CCC(CNS(=O)(=O)c3cccc4ccccc34)CC2)nc2ccccc12 (stereo not drawn),inactive,–,–
COc1ccc(NS(=O)(=O)c2sc3ccc(Cl)cc3c2C)cc1N1CCNCC1,inactive,–,–
CCC(=O)c1cc(-c2ccc(Cl)cc2)n(-c2ccc(S(N)(=O)=O)cc2)c1C,–,-21.5,–
Cc1cc(N=Nc2ccc(S(=O)(=O)Nc3ccccn3)cc2)c(N)cc1O,–,-25.9,–
Cc1nnsc1C(=O)Nc1ccc(-n2nc(C(F)(F)F)cc2C(F)(F)F)cc1,–,-8.76,–
Cc1cc(C)c(NC(=O)N(Cc2ccc3c(c2)Cc2ccccc2-3)C2CCCCCC2)c(C)c1,–,0.534,–
Fc1ccccc1CNCc1ccc(-c2ccnc3[nH]ccc23)cc1,–,–,25.5 µM (active)
Cc1nc(C)c2c(n1)N(Cc1ccc(-c3ccccc3-c3nn[nH]n3)cc1)C(=O)CC2,inactive,–,–
CCCCOc1ccc(-c2cncc(C(=O)NCc3cccnc3N3CCOCC3)c2)cc1Cl,–,-7.03,–
